For 16 molecules, composite z-score and z-score results are on record in PubChem BioAssay.

Experiment [1] in a line: binders of probe aFSTL3 on microarray, primary screen, stem cell growth factor project, biochemical, small-molecule microarray, fluorescence 635/667 (AID 1064).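 Note: measures binding of the biotinylated anti-FSTL3 antibody to printed compounds.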 Conditions: higher = more signal.
A short description of experiment [2]: binders from COS7 lysate, DM2A8 probe, primary screen, torsin A project, cell lysate, small-molecule microarray, fluorescence 635/667 (AID 1065). Conditions: higher = more signal, COS7 lysate expressing mutant human TOR1A.
The nature of experiment [3]: binders of probe aFGF2 on microarray, primary screen, stem cell growth factor project, biochemical, small-molecule microarray, fluorescence 635/667 (AID 1067).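 Note: measures binding of biotinylated aFGF2 protein to printed compounds on slides; z-score merges feature fluorescence and signal-to-noise across triplicate slides.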 The following applies: higher = more signal.
Experiment [4] in a line: binders of probe aFGF10 on microarray, primary screen, stem cell growth factor project, biochemical, small-molecule microarray, fluorescence 635/667 (AID 1071).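 Note: score merges 667 nm spot intensity and signal to noise from triplicate slides.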 Conditions: higher = more signal.
In experiment [5] the target is Neurogenic locus notch homolog protein 2 (Homo sapiens) (UniProt Q04721). The experiment can be described thus: Notch2 binders on small-molecule microarrays, primary screen, biochemical, small-molecule microarray, 635 nm fluorescence, stem cell growth factors (AID 1073). Conditions: Notch2 binding, higher = more signal.
Chain of Neurogenic locus notch homolog protein 2 (Homo sapiens) (Q04721 whole entry, looked up, canonical isoform): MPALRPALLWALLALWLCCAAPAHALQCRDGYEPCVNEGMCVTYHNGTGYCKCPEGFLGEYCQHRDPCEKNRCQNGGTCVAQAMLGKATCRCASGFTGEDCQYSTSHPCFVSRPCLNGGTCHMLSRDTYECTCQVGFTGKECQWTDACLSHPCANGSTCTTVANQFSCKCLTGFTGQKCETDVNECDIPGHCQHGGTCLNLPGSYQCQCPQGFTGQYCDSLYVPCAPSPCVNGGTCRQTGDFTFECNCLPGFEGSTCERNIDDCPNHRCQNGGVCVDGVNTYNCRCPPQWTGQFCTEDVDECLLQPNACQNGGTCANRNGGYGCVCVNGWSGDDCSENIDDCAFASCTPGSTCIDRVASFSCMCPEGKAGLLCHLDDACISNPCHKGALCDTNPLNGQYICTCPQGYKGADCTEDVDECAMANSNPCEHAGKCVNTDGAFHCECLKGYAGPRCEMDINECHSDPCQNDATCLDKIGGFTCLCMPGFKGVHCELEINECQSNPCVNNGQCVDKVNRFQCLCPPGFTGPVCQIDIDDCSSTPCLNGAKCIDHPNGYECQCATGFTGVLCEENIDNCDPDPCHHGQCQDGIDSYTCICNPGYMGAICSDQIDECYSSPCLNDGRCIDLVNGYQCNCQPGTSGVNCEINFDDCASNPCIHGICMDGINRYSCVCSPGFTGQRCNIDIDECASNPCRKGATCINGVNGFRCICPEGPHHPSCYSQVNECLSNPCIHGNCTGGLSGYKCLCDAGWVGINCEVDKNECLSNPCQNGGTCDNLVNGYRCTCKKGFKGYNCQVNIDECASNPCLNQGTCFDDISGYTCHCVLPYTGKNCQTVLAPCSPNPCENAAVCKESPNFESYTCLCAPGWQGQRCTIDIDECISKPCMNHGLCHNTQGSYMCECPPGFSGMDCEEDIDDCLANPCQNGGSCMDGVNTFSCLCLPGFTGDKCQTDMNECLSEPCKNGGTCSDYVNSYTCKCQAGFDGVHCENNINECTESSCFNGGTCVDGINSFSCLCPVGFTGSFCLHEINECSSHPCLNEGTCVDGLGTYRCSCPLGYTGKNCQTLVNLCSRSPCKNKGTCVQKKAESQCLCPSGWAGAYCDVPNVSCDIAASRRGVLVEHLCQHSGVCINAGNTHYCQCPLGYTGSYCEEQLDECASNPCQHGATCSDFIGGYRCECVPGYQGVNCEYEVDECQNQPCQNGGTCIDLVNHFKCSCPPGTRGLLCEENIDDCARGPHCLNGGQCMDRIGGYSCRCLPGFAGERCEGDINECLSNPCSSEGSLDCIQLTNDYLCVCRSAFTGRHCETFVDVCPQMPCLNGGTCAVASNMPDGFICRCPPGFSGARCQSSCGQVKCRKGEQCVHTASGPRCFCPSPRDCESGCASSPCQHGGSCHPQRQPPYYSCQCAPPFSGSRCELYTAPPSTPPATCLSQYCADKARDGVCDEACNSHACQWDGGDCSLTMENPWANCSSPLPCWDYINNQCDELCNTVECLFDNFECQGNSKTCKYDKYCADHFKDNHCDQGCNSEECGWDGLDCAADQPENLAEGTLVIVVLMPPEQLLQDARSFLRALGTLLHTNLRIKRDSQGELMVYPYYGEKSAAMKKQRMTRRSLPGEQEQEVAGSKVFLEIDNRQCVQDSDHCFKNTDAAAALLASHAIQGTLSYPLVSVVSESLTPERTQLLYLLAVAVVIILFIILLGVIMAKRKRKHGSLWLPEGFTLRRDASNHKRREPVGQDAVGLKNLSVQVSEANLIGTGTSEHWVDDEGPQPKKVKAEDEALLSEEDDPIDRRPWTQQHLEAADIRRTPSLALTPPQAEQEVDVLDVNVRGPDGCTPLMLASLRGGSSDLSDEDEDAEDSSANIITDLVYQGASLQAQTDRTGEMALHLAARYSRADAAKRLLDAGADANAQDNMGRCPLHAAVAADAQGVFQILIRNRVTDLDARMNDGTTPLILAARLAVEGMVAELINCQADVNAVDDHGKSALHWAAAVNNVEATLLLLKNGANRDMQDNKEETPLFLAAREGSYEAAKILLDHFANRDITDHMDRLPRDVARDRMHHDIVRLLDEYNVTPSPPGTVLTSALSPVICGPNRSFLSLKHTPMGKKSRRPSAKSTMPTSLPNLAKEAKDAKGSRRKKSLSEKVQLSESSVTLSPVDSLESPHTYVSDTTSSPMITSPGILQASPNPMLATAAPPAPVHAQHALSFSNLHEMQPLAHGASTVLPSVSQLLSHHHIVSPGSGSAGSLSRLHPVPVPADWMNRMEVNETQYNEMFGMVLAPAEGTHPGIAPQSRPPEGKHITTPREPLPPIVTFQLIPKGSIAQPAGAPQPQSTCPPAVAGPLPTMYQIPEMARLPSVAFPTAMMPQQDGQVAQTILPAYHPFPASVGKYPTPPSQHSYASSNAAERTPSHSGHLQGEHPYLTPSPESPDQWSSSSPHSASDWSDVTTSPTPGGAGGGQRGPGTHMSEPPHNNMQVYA
Experiment [6] concerns the target Pro-neuregulin-1, membrane-bound isoform (Homo sapiens) (UniProt Q02297). The experiment can be described thus: NRG1 binders on small-molecule microarrays, primary screen, psychiatric disease protein project, biochemical, small-molecule microarray, fluorescence 635/667 (AID 1075).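 Note: score combines 667 nm spot fluorescence with signal to noise.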 The following applies: NRG1 binding, 635 nm fluorescence, higher = more signal.
In experiment [7] the test system is Neuregulin-1 EGF-like domain. The experiment can be described thus: binders of neuregulin-1 EGF-like domain, primary screen, biochemical, small-molecule microarray, 635 nm fluorescence (AID 1081).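 Note: binding of the protein to compounds printed on small-molecule microarray slides.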 Conditions: small-molecule microarray binding, higher = more signal.
Experiment [8] is described as follows: FRG1 promoter luciferase signal modulators, primary screen, FRG1 inhibition for FSHD, cell-based, C2C12 myotubes, firefly/Renilla luciferase, luminescence (AID 1084). The following applies: higher = more signal, called active from +8 up or from −8 down.
Experiment [9] is described as follows: binders of probe aFST on microarray, primary screen, stem cell growth factor project, biochemical, small-molecule microarray, fluorescence 635/667 (AID 1086).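 Note: score merges 667 nm fluorescence with signal-to-noise of each printed compound spot.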 The following applies: higher = more signal.
A short description of experiment [10]: binders of probe aHhip on microarray, primary screen, stem cell growth factor project, biochemical, small-molecule microarray, fluorescence 635/667 (AID 1087).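 Note: score merges spot fluorescence at 667nm with spot signal to noise ratio.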 The following applies: higher = more signal.

The source made the active and inactive calls.

Chain of Pro-neuregulin-1, membrane-bound isoform (Homo sapiens) (Q02297 whole entry, looked up, the tested form may be a part, canonical isoform): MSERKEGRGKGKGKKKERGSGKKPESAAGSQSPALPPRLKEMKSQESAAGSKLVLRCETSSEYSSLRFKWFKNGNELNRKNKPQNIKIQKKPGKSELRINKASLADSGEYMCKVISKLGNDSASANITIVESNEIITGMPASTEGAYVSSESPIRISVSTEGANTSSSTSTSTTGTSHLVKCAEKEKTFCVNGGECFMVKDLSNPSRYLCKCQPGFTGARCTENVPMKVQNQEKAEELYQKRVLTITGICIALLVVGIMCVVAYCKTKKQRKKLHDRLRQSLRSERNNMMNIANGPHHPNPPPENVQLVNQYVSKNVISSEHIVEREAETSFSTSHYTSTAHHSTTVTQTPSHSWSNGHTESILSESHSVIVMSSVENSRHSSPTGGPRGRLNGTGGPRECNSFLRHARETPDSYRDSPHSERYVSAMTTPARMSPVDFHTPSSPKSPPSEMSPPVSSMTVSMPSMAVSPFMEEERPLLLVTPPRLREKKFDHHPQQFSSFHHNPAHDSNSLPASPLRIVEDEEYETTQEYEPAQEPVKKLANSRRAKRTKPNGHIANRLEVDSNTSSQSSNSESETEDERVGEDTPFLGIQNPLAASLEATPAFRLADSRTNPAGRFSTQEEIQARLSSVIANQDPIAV

For the molecule `C=CC[C@@]1(C(=O)N2CCOCC2)N=C(c2ccc(OCCCO)cc2)O[C@@H]1c1ccccc1`, the composite z-score in [1] was -0.487; in experiment [2] it was 1.2; in experiment [3], -0.117; in [4], 0.351; in experiment [5], 0.369; in experiment [6] it was 1.12. Also, the composite z-score was 1.08 in experiment [7], -0.298 in experiment [9] and -0.712 in [10]. For the same molecule, the z-score in experiment [8] is -1.36 (inactive).

Turning to `CO[C@H]1COC(=O)CC=C[C@H](C)COC(=O)[C@@H](OCc2ccccc2)C=C[C@@H]1C`, the composite z-score is -0.938 in [1]; 2.14 in experiment [2]; -0.317 in [3]; -1.11 in experiment [4]; -1.49 in experiment [5]; 0.311 in experiment [6]. In addition, the values for the composite z-score in experiment [7], in experiment [9] and in [10] were 0.958, -0.0875 and -0.12, respectively. The z-score in experiment [8] is 0.236 (inactive).

As for `CC(C)N1CC=CC23O[C@@H]4/C=C\CCCOC(=O)C4[C@H]2C(=O)N(CCO)[C@@H]3C1=O` (stereo not given in full), the composite z-score was -0.0118 in experiment [1]; -0.158 in experiment [2]; -0.156 in experiment [3]; -0.958 in experiment [4]; -0.933 in experiment [5]; 2.16 in [6]. Besides, the composite z-score in [7] was 1.12; in experiment [9], -0.219; in experiment [10], -0.257. Besides, the z-score in [8] is -0.469 (inactive).

For the molecule `Cc1ccc(S[C@]2(C(=O)NCCCN(C)C)CC(=O)N(Cc3ccccc3)[C@@H]2c2ccc(CO)cc2I)cc1`, the composite z-score in experiment [1] was 1.04; in experiment [2], -1.08; in experiment [3], -0.0785; in experiment [4], -0.244; in experiment [5] it was -0.189; in experiment [6] it was 1.39. Also, the composite z-score is 0.727 in experiment [7], 1.04 in experiment [9] and -0.427 in experiment [10]. For the same molecule, in experiment [8], the z-score is -0.463 (inactive).

`COc1cc(Cc2cc3c(c(CCc4ccccc4)n2)[Si](C(C)C)(C(C)C)OC3)cc(OC)c1OC`: the composite z-score was -0.0934 in experiment [1]; -0.0736 in [2]; -0.146 in experiment [3]; -0.108 in experiment [4]; -0.0899 in experiment [5]; -0.35 in experiment [6]. Moreover, the composite z-score was -0.233 in experiment [7], 0.337 in experiment [9] and -0.0672 in experiment [10]. The z-score in experiment [8] was 0.311 (inactive).

As for `COc1ccc(C(=O)Nc2ccc(CN3C(=O)[C@]4(O[C@H](CCn5cc(CCO)nn5)[C@@H]([Si](C)(C)c5ccc(OC)cc5)[C@@H]4C)c4ccccc43)cc2)cc1`, the composite z-score in experiment [1] stood at 0.263; in experiment [2], 0.259; in [3], 0.0331; in experiment [4] it was 1.05; in experiment [5], 1.46; in experiment [6] it was 0.485. Besides, the composite z-score in experiment [7] was 1.09; in experiment [9], -0.177; in experiment [10], -0.0645. In addition, the z-score in [8] is -3.72 (inactive).

`COc1ccc([Si](C)(C)[C@H]2[C@H](CCO)O[C@@]3(C(=O)N(Cc4ccc(N5CCCCC5=O)cc4)c4ccccc43)[C@@H]2C)cc1`: the composite z-score in experiment [1] was 0.0352; in experiment [2] it was 0.959; in experiment [3], -0.0747; in [4], -0.0971; in experiment [5], 0.308; in [6] it was 1.46. The composite z-score was 1.05 in [7], 0.172 in experiment [9] and -0.0994 in experiment [10]. For the same molecule, in experiment [8], the z-score is -4.59 (inactive).

Take `O=C1c2ccccc2[C@](Cc2ccccc2I)(C(=O)NCC(F)(F)F)[C@H](c2ccc(CO)cc2)N1Cc1ccccc1C(F)(F)F`: the composite z-score is -0.379 in experiment [1]; 0.57 in experiment [2]; -0.0856 in experiment [3]; 0.22 in [4]; 0.902 in experiment [5]; 1 in experiment [6]. The composite z-score is 1.2 in experiment [7], 1.16 in [9] and -0.466 in experiment [10]. Moreover, the z-score in experiment [8] is -0.307 (inactive).

For the molecule `CC(C)[Si]1(C(C)C)OCc2cc(C3CC3)nc(-c3ccccc3)c21`, the composite z-score in experiment [1] is 0.322; in experiment [2], 0.598; in experiment [3], -0.119; in experiment [4] it was -1.2; in experiment [5], -1.27; in [6], -0.291. Moreover, the figures for the composite z-score in [7], in experiment [9] and in experiment [10] were -0.531, -0.135 and -0.261, respectively. For the same molecule, in experiment [8], the z-score was -1.03 (inactive).

For `CO[C@H]1COC(=O)[C@H](Cc2ccccc2)NC(=O)CC=C[C@@H](C)[C@H](OC)COC(=O)CC=C[C@@H]1C`, the composite z-score in [1] was -0.453; in experiment [2] it was 0.421; in [3] it was -0.0643; in experiment [4], 0.324; in experiment [5], -0.156; in experiment [6], 0.131. Further, the composite z-score in experiment [7] is 0.316; in [9], 0.244; in experiment [10], -0.504. Also, the z-score in experiment [8] is -0.244 (inactive).

As to `O=[N+]([O-])c1ccc(C[n+]2ccc3ccc(O)cc3c2)o1`, the composite z-score is -0.493 in [1]; 0.449 in experiment [2]; -0.146 in experiment [3]; 0.169 in [4]; 0.37 in [5]; 1.49 in experiment [6]. The composite z-score in experiment [7] was 1.11; in [9] it was 0.147; in [10], -0.411. The z-score in [8] was 0.468 (inactive).

Consider `O=C/C=C/c1ccccc1Cl`, for which the composite z-score was 0.206 in [1]; -0.0907 in [2]; -0.093 in [3]; -0.0502 in experiment [4]; -0.221 in experiment [5]; 1.05 in experiment [6]. Besides, the composite z-score in experiment [7] was -0.118; in experiment [9], 0.224; in experiment [10] it was 0.171. Besides, in [8], the z-score is 1.58 (inactive).

As for `C=CC[C@]1(C(=O)N2CCCCC2)N=C(c2ccc(OCCCO)cc2)O[C@H]1c1ccccc1N=[N+]=[N-]`, the composite z-score in [1] came out at 1.16; in experiment [2] it was 1.11; in experiment [3], 0.256; in [4], 0.984; in experiment [5], 1.5; in [6], 1.67. Further, the figures for the composite z-score in experiment [7], in experiment [9] and in [10] were 1.24, 1.87 and -0.0237, respectively. The z-score in experiment [8] was -2.1 (inactive).

Regarding `C=CCC(OC(C)=O)[C@@H]1[C@@H](N(Cc2ccc(-c3ccccc3)cc2)C(=O)c2ccc(C)cc2)c2cc(OCCCO)ccc2N1C(=O)c1ccc(-c2ccccc2)cc1` (stereo not given in full), the composite z-score in experiment [1] was -0.0264; in [2], -0.192; in experiment [3], -0.006; in experiment [4], 0.0126; in experiment [5], -0.245; in experiment [6], -0.0564. Moreover, the composite z-score in experiment [7] is -0.538; in experiment [9] it was 0.186; in experiment [10] it was -0.405. Further, the z-score in experiment [8] was -2.08 (inactive).

As for `CCCC=C(CCC)[C@@H](NC(=O)c1ccccc1)c1ccccc1`, the composite z-score in [1] is 0.969; in [2], -0.239; in experiment [3], -0.0392; in [4], -0.41; in experiment [5] it was -0.028; in experiment [6], -0.806. The composite z-score was -0.943 in experiment [7], 0.636 in [9] and 0.304 in [10]. In addition, the z-score in [8] is -0.788 (inactive).

`COc1ccc([Si](C)(C)[C@@H]2[C@@H](CCO)O[C@]3(C(=O)N(Cc4ccccc4)c4ccccc43)[C@H]2C)cc1`: the composite z-score was -0.377 in experiment [1]; 0.274 in experiment [2]; -0.0692 in [3]; 0.351 in experiment [4]; 0.216 in experiment [5]; -0.01 in experiment [6]. Further, the composite z-score in experiment [7] is 0.501; in experiment [9], -0.0439; in experiment [10] it was -0.0994. Besides, the z-score in experiment [8] is 0.377 (inactive).
